Measured values as given in the antibiotic and cytotoxicity screens of Wong et al. (2023).
Hit rate of the full screen: of about 39,000 compounds, about 500 (1.3%) were called active. What follows is part of a selection rich in actives, with near analogues and random picks from the rest.

Tested on: S. aureus RN4220
Experiment: growth inhibition call (relative growth <= 0.2)
Details: 50 µM

Structure (SMILES) | growth inhibition call
COc1ccc(NC(=O)Nc2ccc3c(c2)C(=O)N([C@H](C)CO)C[C@@H](C)[C@@H](CN(C)Cc2ccc(C(=O)Nc4ccccc4N)cc2)O3)cc1 | inactive
CN(C)CC#Cc1ccc([C@H]2[C@@H](CO)N3CCCCN(C(=O)CN(C)C)C[C@@H]23)cc1 | inactive
CCNC(=O)[C@@H]1[C@@H](CO)[C@@H]2Cn3c(ccc(-c4ccc(OC)cc4)c3=O)[C@H]1N2S(C)(=O)=O | inactive
C[C@H]1CN([C@@H](C)CO)S(=O)(=O)c2ccc(Br)cc2O[C@H]1CN(C)S(=O)(=O)c1ccccc1 | inactive
C[C@H]1CN([C@@H](C)CO)C(=O)c2cccc(NS(C)(=O)=O)c2O[C@@H]1CN(C)S(=O)(=O)c1ccc(F)cc1 | inactive
C[C@H]1CN([C@@H](C)CO)C(=O)Cc2cc(NS(=O)(=O)c3ccc(Cl)cc3)ccc2O[C@@H]1CN(C)S(=O)(=O)c1cn(C)cn1 | inactive
C[C@@H]1CCCCO[C@H](CN(C)C(=O)Nc2ccc3c(c2)OCO3)[C@@H](C)CN([C@H](C)CO)C(=O)c2cc(NC(=O)Nc3ccccc3)ccc2O1 | inactive
O=C(C[C@@H]1CC[C@@H]2[C@H](COC[C@H](O)CN2C(=O)Nc2cccc(F)c2)O1)NCCCN1CCOCC1 | inactive
CN(C)CC#Cc1ccc([C@H]2[C@@H](CO)N3C(=O)CN(C(=O)c4cccnc4)C[C@H]23)cc1 | inactive
CC(C)NC(=O)N(C)C[C@H]1Oc2ccc(NS(=O)(=O)c3ccc(F)cc3)cc2CC(=O)N([C@H](C)CO)C[C@H]1C | inactive
C[N+](C)(C)CCCCCCNC(=O)[C@@H]1C[C@@H]2C(=O)N[C@@H](CCCC[N+](C)(C)C)C(=O)N2[C@@H]1c1ccc(O)cc1 | active
C[C@H](CO)N1C[C@H](C)[C@H](CN(C)S(=O)(=O)c2cn(C)cn2)Oc2ccc(NC(=O)NC3CCCCC3)cc2C1=O | inactive
C[C@@H]1CCCCO[C@H](CN(C)C(=O)CCCN(C)C)[C@H](C)CN([C@@H](C)CO)C(=O)c2cc(NC(=O)Nc3cccc4ccccc34)ccc2O1 | inactive
COc1ccc2c3c([nH]c2c1)[C@H](CO)N(Cc1ccc(cc1)Cl)C[C@]13CCN(CC1)Cc1ccccc1 | inactive
C[C@@H]1CN([C@@H](C)CO)C(=O)c2cccc(NS(C)(=O)=O)c2O[C@@H]1CN(C)C(=O)Nc1ccc2c(c1)OCO2 | inactive
CCCC#Cc1ccc2c(c1)O[C@H](CN(C)Cc1ccc3c(c1)OCO3)[C@H](C)CN([C@@H](C)CO)S2(=O)=O | inactive
O=C(CCCCCCC(=O)N/N=C/c1cc(I)cc(I)c1O)NO | inactive
CN(C)CCN1C[C@@H]2CN(C(=O)c3cnc[nH]3)C[C@H]2C1=O | inactive
C[C@H]1CC[C@@H]2N(C1)C[C@@H]1[C@H]([C@@H](O)[C@H](O)[C@]3(O)[C@H]1C[C@@]14O[C@]5(O)[C@@H](C[C@@H](O)[C@@H]31)[C@]4(C)CC[C@@H]5O)[C@]2(C)O | inactive
O=C(C[C@@H]1CC[C@@H]2[C@H](COC[C@H](O)CN2C(=O)Nc2ccc(Cl)c(Cl)c2)O1)NCc1ccc(Cl)c(Cl)c1 | inactive
C[C@@H]1CN([C@H](C)CO)S(=O)(=O)c2ccc(C#CC3(O)CCCC3)cc2O[C@H]1CN(C)C(=O)Cc1cccnc1 | inactive
C[C@H](CO)N1C[C@H](C)[C@H](CN(C)S(=O)(=O)c2ccc(Cl)cc2)Oc2c(NC(=O)Nc3cccc4ccccc34)cccc2C1=O | inactive
CC[C@@H]1OC(=O)[C@@H](C)[C@H](O[C@H]2C[C@@](C)(OC)[C@@H](O)[C@H](C)O2)[C@@H](C)[C@H](O)[C@@](C)(O[C@@H]2O[C@H](C)C[C@H](N(C)C)[C@H]2O)C[C@H](C)C(=O)[C@@H](C)[C@H](O)[C@@]1(C)O | active
CCCCCCc1ccc(O)cc1O [listing 2 of 2 here] | active

Structure (SMILES) | growth inhibition call
COc1ccc(CN(C)C[C@@H]2Oc3ccc(NS(C)(=O)=O)cc3CC(=O)N([C@@H](C)CO)C[C@H]2C)cc1 | inactive
N#C[C@@H]1N[C@@H](CO)[C@@H]1c1ccccc1 | inactive
Cc1noc(C)c1NC(=O)N(C)C[C@@H]1Oc2ccc(NC(=O)Nc3ccc(C(F)(F)F)cc3)cc2C(=O)N([C@H](C)CO)C[C@@H]1C | inactive
C[C@@H]1CN([C@@H](C)CO)C(=O)c2cc(NC(=O)NC3CCCCC3)ccc2O[C@@H](C)CCCCO[C@H]1CN(C)S(=O)(=O)c1ccccc1 | inactive
C[C@H]1CN([C@@H](C)CO)C(=O)c2cccc(NC(=O)Nc3ccc4c(c3)OCO4)c2O[C@H]1CN(C)C(=O)Nc1cccc2ccccc12 | inactive
CCn1cc(C(=O)O)c(=O)c2cnc(N3CCCC3)nc21 | inactive
C[C@@H]1CN([C@H](C)CO)S(=O)(=O)c2ccc(C#CC3CCCCC3)cc2O[C@@H]1CN(C)C(=O)Cc1ccncc1 | inactive
Cc1noc(C)c1S(=O)(=O)Nc1ccc2c(c1)C(=O)N([C@@H](C)CO)C[C@H](C)[C@@H](CN(C)S(=O)(=O)c1ccc(Cl)cc1)O2 | inactive
C[C@H](CO)N1C[C@H](C)[C@@H](CN(C)Cc2ccc(C(=O)Nc3ccccc3N)cc2)Oc2c(NC(=O)c3nc4ccccc4s3)cccc2C1=O | inactive
Cc1noc(C)c1NC(=O)N(C)C[C@H]1Oc2ccc(NS(=O)(=O)c3ccccc3)cc2C(=O)N([C@@H](C)CO)C[C@H]1C | inactive
CC[C@@H](C)SSc1ncc[nH]1 | active
CO/N=C1\CN(c2nc3c(cc2F)c(=O)c(C(=O)O)cn3C2CC2)C[C@@H]1CN | active
CO[C@@H]1CN(C)C(=O)c2ccc(NC(=O)CN(C)C)cc2OC[C@@H](C)N(C(=O)C2CCOCC2)C[C@H]1C | inactive
C[C@H]1CN([C@@H](C)CO)S(=O)(=O)c2ccc(C#CC3(O)CCCC3)cc2O[C@H]1CN(C)C(=O)Cc1ccccc1 | inactive
COCC(=O)Nc1ccc2c(c1)C(=O)N(C)C[C@@H](OC)[C@H](C)CN(Cc1cccc(F)c1)[C@H](C)CO2 | inactive
COc1ccc(NC(=O)Nc2ccc3c(c2)C(=O)N([C@H](C)CO)C[C@H](C)[C@@H](CN(C)C(=O)Nc2ccccc2)OCCCC[C@@H](C)O3)cc1 | inactive
C[N+](C)(C)CCCCCCNC(=O)[C@H]1C[C@H]2C(=O)N[C@@H](CCCC[N+](C)(C)C)C(=O)N2[C@H]1c1ccc(O)cc1 | inactive
O=C1O[C@@H](c2ccccc2)[C@@H](c2ccccc2)N2[C@@H](c3ccccc3OCCO)[C@]3(C(=O)Nc4ccc(C#CC5=CCCCC5)cc43)[C@@H](C(=O)O)[C@H]12 | inactive
C[C@H]1CN([C@@H](C)CO)S(=O)(=O)c2ccc(C#CCN(C)C)cc2O[C@@H]1CN(C)C(=O)c1ccccc1F | inactive
C[C@H](CO)N1C[C@H](C)[C@H](CN(C)Cc2ccc(-c3ccccc3)cc2)Oc2c(NC(=O)NC3CCCCC3)cccc2C1=O | inactive
C[C@H](CO)N1C[C@H](C)[C@@H](CN(C)Cc2ccc(Oc3ccccc3)cc2)Oc2c(NC(=O)C3CCCCC3)cccc2C1=O | inactive
CCC(CC)c1nc(Nc2ccccc2)c2ccccc2n1 | active
O=C(N[C@H](c1ccc(F)cc1)c1ccc2ccccc2n1)C1CCN(Cc2ccc(Oc3ccccc3)cc2)CC1 | inactive
C[C@H](CO)N1C[C@H](C)[C@H](CN(C)C(=O)CN(C)C)Oc2cc(C#Cc3ccc(F)cc3)ccc2S1(=O)=O | inactive

Structure (SMILES) | growth inhibition call
C[C@@H]1CCCCO[C@H](CN(C)Cc2ccc(C(F)(F)F)cc2)[C@@H](C)CN([C@@H](C)CO)C(=O)c2cc(NS(=O)(=O)c3ccc(Cl)cc3)ccc2O1 | inactive
Cc1ccc(S(=O)(=O)N(C)C[C@H]2Oc3ccc(NC(=O)Nc4cccc5ccccc45)cc3C(=O)N([C@@H](C)CO)C[C@H]2C)cc1 | inactive
NCC1OC(OC2C(N)CC(N)C(OC3OC(CO)C(O)C(N)C3O)C2O)C(N)C(O)C1O.O=S(=O)(O)O (configuration not stated) | active
Cc1cc(C(C)(C)CC(C)(C)C)ccc1OCCOCC[N+](C)(C)Cc1ccccc1.[Cl-] | active
C[C@@H]1CN([C@H](C)CO)S(=O)(=O)c2ccc(C#CCN(C)C)cc2O[C@@H]1CN(C)Cc1ccccn1 | inactive
CCCC1CC(C(=O)NC(C(C)O)C2OC(SC)C(O)C(O)C2O)N(C)C1.Cl (configuration not stated) | active
COCC#Cc1ccc2c(c1)O[C@@H](CN(C)S(=O)(=O)c1ccc(OC)cc1)[C@@H](C)CN([C@H](C)CO)S2(=O)=O | inactive
C[C@H]1CN([C@@H](C)CO)C(=O)Cc2cc(NS(=O)(=O)c3ccc(F)cc3)ccc2O[C@@H]1CN(C)S(C)(=O)=O | inactive
CC(C)[C@@H](CS(=O)(=O)C(C)C)N1C(=O)[C@@](C)(CC(=O)O)C[C@H](c2cccc(Cl)c2)[C@H]1c1ccc(Cl)cc1 | inactive
CC[C@@H](C)CCCC(=O)N[C@@H](CCN)C(=O)N[C@H](C(=O)N[C@@H](CCN)C(=O)N[C@H]1CCNC(=O)[C@H]([C@@H](C)O)NC(=O)[C@H](CCN)NC(=O)[C@H](CCN)NC(=O)[C@H](CC(C)C)NC(=O)[C@@H](CC(C)C)NC(=O)[C@H](CCN)NC1=O)[C@@H](C)O | inactive
Nc1ccc(O)cc1 | inactive
CO[C@@]12[C@@H]3N[C@@H]3CN1C1=C(C(=O)C(N)=C(C)C1=O)[C@@H]2COC(N)=O | active
CCCCCCc1ccc(O)cc1O [listing 1 of 2 here] | active
COCC(=O)Nc1ccc2c(c1)C(=O)N(C)[C@@H]1CC[C@@H](CC(=O)N3CCc4ccccc4C3)O[C@H]1CO2 | inactive
O=C(NO)c1cn(CC(=O)N2CCC3(CC2)C(=O)NCN3c2ccccc2)nn1 | inactive
O=C(NC1CC1)[C@@H]1c2ccccc2C(=O)N(Cc2cc(F)cc(C(F)(F)F)c2)[C@H]1c1ccc(CO)cc1 | inactive
COc1ccccc1C#Cc1cnc2c(c1)C(=O)N([C@@H](C)CO)C[C@H](C)[C@@H](CN(C)S(=O)(=O)c1cn(C)cn1)O2 | inactive
C[C@H](CO)N1C[C@H](C)[C@H](CN(C)S(C)(=O)=O)Oc2ncc(C#CC(C)(C)O)cc2C1=O | inactive
C=CC1=C(C(=O)O)N2C(=O)C(NC(=O)C(=NO)c3csc(N)n3)C2SC1 (configuration not stated) | active
O=C(C[C@H]1CC[C@@H]2[C@H](COC[C@H](O)CN2C(=O)Nc2cc(Cl)cc(Cl)c2)O1)N1CCOCC1 | inactive
CO[C@@H]1CN(C)C(=O)c2cc(NC(=O)C3CCOCC3)ccc2OC[C@@H](C)N(C(=O)Nc2ccc(C(F)(F)F)cc2)C[C@H]1C | active
COc1cccc(NC(=O)N[C@@H]2CC[C@@H](CC(=O)N3CCN(C)CC3)O[C@@H]2CO)c1 | inactive
OCC(CO)NC1CC(O)(CO)C(O)C(O)C1O (configuration not stated) | inactive
COC1CC(OC2C(C)=CCC3CC(CC4(CCC(C)C(C5CCCCC5)O4)O3)OC(=O)C3C=C(C)C(=NO)C4OCC(=CC=CC2C)C34O)OC(C)C1O (configuration not stated) | inactive
